Screening data from PubChem BioAssay.
dFosB act: activators of delta FosB homodimer, primary screen, biochemical, fluorescence polarization, TAMRA-CDK5 oligo, single point; purified delta FosB; percent of positive-control signal above neutral wells; Protein FosB (Mus musculus), P13346; AID 493131, 2011; activation, % at 25 µM; actives 0.99% (n = 340,000);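 active means mean activation above about 17%, with every replicate also reaching it, limit read from the data, passing the limit was not always enough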
Efa HMGR inh: inhibitors of E. faecalis class II HMGR, primary screen, biochemical, Enterococcus faecalis; HMG-CoA reductase (Enterococcus faecalis, mvaE); purified E. faecalis HMGR, NADPH absorbance 340 nm kinetic; inhibition, % at 10 µM; actives 0.41% (n = 190,000); AID 1066, 2008;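 active means inhibition above a set limit, the median over all tested compounds plus 3 SD, cut at about 9.5% in these data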;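 further: enzyme runs in reverse so mevalonate oxidation gives rising NADPH absorbance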
14-3-3 Bad inh: inhibitors of 14-3-3 zeta/Bad binding, primary screen, biochemical, TR-FRET, bovine 14-3-3 zeta; 14-3-3 protein zeta/delta (Bos taurus), P63103; TR-FRET 14-3-3zeta/Dy647-pBad peptide displacement, 1 h; inhibition, % at 21.7 µM; actives 0.71% (n = 220,000);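 active means inhibition above about 70%, limit read from the data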
Target sequence (P63103 whole entry, looked up): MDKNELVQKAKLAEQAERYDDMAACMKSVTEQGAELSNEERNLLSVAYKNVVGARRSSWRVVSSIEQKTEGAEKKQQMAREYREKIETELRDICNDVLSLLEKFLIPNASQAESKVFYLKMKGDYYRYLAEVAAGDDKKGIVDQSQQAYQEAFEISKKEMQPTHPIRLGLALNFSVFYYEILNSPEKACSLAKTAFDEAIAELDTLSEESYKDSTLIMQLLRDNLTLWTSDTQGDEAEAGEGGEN
NCF1 inh: p47phox/p22phox peptide binding inhibitors, primary screen, biochemical, uHTS, NADPH oxidase regulatory subunit | AID 1274, 2008 | inhibition, % at 24.7 µM | actives 0.53% (n = 220,000) | fluorescence polarization, 2 h | Neutrophil cytosol factor 1 (Homo sapiens), P14598;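 active means inhibition above about 30%, limit read from the data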
Target sequence (P14598 whole entry, looked up): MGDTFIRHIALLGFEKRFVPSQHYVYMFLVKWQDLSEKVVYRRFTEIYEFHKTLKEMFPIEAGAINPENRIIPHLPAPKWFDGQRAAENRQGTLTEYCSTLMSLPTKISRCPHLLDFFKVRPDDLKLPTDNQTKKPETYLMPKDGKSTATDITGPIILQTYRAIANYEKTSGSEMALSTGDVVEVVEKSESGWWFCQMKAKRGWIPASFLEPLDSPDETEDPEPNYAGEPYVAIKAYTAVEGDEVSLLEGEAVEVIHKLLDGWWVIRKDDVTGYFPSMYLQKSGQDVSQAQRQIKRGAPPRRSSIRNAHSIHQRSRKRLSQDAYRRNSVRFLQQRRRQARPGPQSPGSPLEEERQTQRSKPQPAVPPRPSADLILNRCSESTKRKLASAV
Hits are given with their value; . = inactive; ? = inconclusive; / = no result shown; [ ] = remark or other dose. Compounds with a hit are over-represented: about 1.9% of the library has one in this group of screens.

SMILES	dFosB act	Efa HMGR inh	14-3-3 Bad inh	NCF1 inh
c1csc(-c2nnc(N3CCOCC3)c3ccccc23)c1	.	11.3	.	.
O=C(Nc1ccc(NC(=O)c2ccco2)cc1)c1ccc2c(c1)OCO2	.	.	.	.
O=C(CSc1nnc(-c2ccccc2)n1-c1ccccc1)c1cccs1	.	.	.	35.4
N=c1n(CCN2CCCCC2)c2ccccc2n1CC(=O)c1cccc([N+](=O)[O-])c1	21	/	/	/
COC(Cc1n[nH]c(=S)n1-c1ccccc1)OC	.	.	75.6	.
O=C(Nc1ccc2nn(-c3ccccc3)nc2c1)c1cccnc1	.	.	.	.
COc1ccc(C(OC(=O)c2c(C)noc2C)C(=O)NC2CCCC2)cc1 (stereo not drawn)	.	.	82	.
COc1ccc(Oc2nc(SC)nc3ccsc23)cc1	.	.	.	40.6
O=C(NCc1n[nH]c(=S)n1-c1ccccc1)c1cccs1	.	12.0	.	.
COc1ccccc1N(C)S(=O)(=O)c1ccc(C(=O)N2CCCc3ccccc32)cc1	.	/	/	/
CCc1ccc(NC(=O)C(=O)NCCN2CCN(S(C)(=O)=O)CC2)cc1	.	11.4	.	.
CCN(C(=O)CSc1nc2ccccc2c(=O)n1-c1ccc(C)cc1)C1CCS(=O)(=O)C1 (stereo not drawn)	.	.	.	.
NC(=S)N/N=C/c1coc2c(ccc3ccccc32)c1=O	.	.	89.0[fluorescence artefact?]	.
O=C(Nc1cc(Cl)cc(Cl)c1)C(c1ccccc1)N1CCCCC1 (stereo not drawn)	.	.	.	.
CSc1nc2ccc3nc(NC(=O)c4cccs4)sc3c2s1	.	.	72.5[fluorescence artefact?]	.
CC(C)C(=O)NNC(=O)c1csc(CS(=O)(=O)c2ccc(Cl)cc2)n1	.	/	.	.
Cc1ccc(C(=O)NC(C)c2ccc3c(c2)OCO3)s1 (stereo not drawn)	.	13.3	.	.
CC(COc1cccc2ccccc12)CN1CCN(C)CC1 (stereo not drawn)	.	.	.	.
COc1ccc(N2CCN(C(=O)c3cccc(N4C(=O)C5C6C=CC(C6)C5C4=O)c3)CC2)cc1 (stereo not drawn)	.	/	/	/
c1ccc2c(NCCc3c[nH]c4ccccc34)c3ccccc3nc2c1	123	/	/	/
COC(=O)c1ccccc1NC(=O)Cn1nc2n(C)c3ccccc3n2c(=O)c1=O	/	.	93	.
CC(CCc1ccccc1)N1CCN(Cc2ccccc2)CC1 (stereo not drawn)	.	.	.	.
COc1cc(CNCc2ccccn2)ccc1OCc1cccc(Cl)c1	.	.	87.8	.
O=C(CNCC1CCCO1)Nc1ccccc1N1CCCCCC1 (stereo not drawn)	.	.	82.2	.
CCCNc1cc(C)oc(=O)c1C(=O)CCC	.	.	.	.
SMILES	dFosB act	Efa HMGR inh	14-3-3 Bad inh	NCF1 inh
Cc1ccccc1-c1nc(-c2cccnc2)no1	.	.	.	.
COc1cc(C)c(CNc2ccc(OC)c(OC)c2)cc1C	/	.	80.1	.
COc1cc(OC)c(NS(=O)(=O)c2cc(C(=O)OC(C)C(=O)NC3CC3)c(Cl)cc2Cl)cc1Cl (stereo not drawn)	.	.	.	.
O=C1N=C2N(CCN3CCCCC3)c3ccccc3N2/C1=C\c1ccc([N+](=O)[O-])o1	/	.	88	.
Cc1ccc(Cl)c(OCCCN(C)Cc2ccccc2)c1	.	/	72	.
Cc1cc(=O)c2cccc(Br)c2[nH]1	.	12	.	.
CCc1ccc(O)c(N=Cc2ccccc2O)c1	.	.	.	.
COc1ccc(C(=O)NC(=S)Nc2ccc(Cc3ccncc3)cc2)cc1	.	.	81	.
O=C(N/N=C/c1ccc(O)cc1)c1ccc(COc2cc(Cl)ccc2Cl)o1	?	11.7	.	.
CCOC(=O)CCNCc1ccc(F)cc1	.	.	.	.
CCN(c1ccccc1)S(=O)(=O)c1ccc(Cl)c(NC(=O)CN(C)C2CCN(C)CC2)c1	.	/	90.3	.
COc1cc(/C=N/N=C(N)N)ccc1OCc1ccccc1Cl	24	.	.	.
COc1ccc(COc2cc(-c3cccc(OC)c3)nc3ccc(NC(=O)c4ccc(OC)cc4)cc23)cc1	?	.	.	.
CCc1c(C)c(C#N)c2[nH]c3ccccc3n2c1=S	.	/	.	30.3
CCCCCc1cc(=O)oc2c(C(CCN3CCCCC3)c3cc(OC)c(OC)c(OC)c3)c(OC)cc(OC)c12 (stereo not drawn)	.	/	.	.
COc1ccc(C=NN=C2c3ccccc3-c3ccccc32)cc1O	.	/	/	/
Cc1[nH]c2ccccc2c1C(=O)CN1CCN(C2CCCCC2)CC1	/	.	.	.
Cc1cccc(-n2c(O)c(C=NCc3ccccn3)c3ccccc3c2=O)c1	.	.	.	.
CC(=O)Nc1ccc(NC(=O)C(=O)NCC(c2ccco2)N2CCc3ccccc32)cc1 (stereo not drawn)	.	/	/	/
OCCCNc1c2ccccc2nc2ccccc12	19	/	/	/
CC(OCC(O)CN(C)CCOc1ccccc1)c1ccc(Cl)cc1 (stereo not drawn)	.	.	74	.
Cc1ccccc1-n1c(SCC(=O)N/N=C/c2c(C)nn(-c3ccccc3)c2C)nc2ccccc2c1=O	.	.	88.8	.
COCCNC(=O)/C(C#N)=C/c1ccc(OC(=O)c2cccs2)c(OC)c1	.	.	.	113.4
CSc1ncccc1C(=O)NCCc1ccccc1	.	.	.	.
CCC(/C=C1\Sc2ccc(OC)cc2N1CCO)=C\c1sc2ccc(OC)cc2[n+]1CCO	?	.	.	.
SMILES	dFosB act	Efa HMGR inh	14-3-3 Bad inh	NCF1 inh
CCC(C)(C)n1nnnc1C(c1ccccc1)N1CCc2ccccc2C1 (stereo not drawn)	.	.	.	.
CCC(C)NC(=O)CSc1nnc(-c2ccc(Cl)cc2)n1N (stereo not drawn)	.	.	.	53.0
CCOc1ccc(NC(=O)CN(C)S(=O)(=O)c2cnc[nH]2)cc1	.	.	.	.
CC(=O)Nc1sc2c(c1-c1nc3ccccc3s1)CCN(C(C)C)C2	35.4	.	.	.
COc1ccc(-c2cn3c(C)c(C(=O)Nc4ccncc4)sc3n2)cc1	.	.	.	.
COc1ccc(-c2c(C)nn(Cc3ccccc3)c2N)cc1	.	.	85.9	.
CCN(CC)Cc1cc(Nc2c3ccccc3nc3c4ccccc4n(C)c23)cc(CN(CC)CC)c1O	65.6	/	/	/
Cc1ccc(OCc2ccc(C(=O)N3CCCC3)o2)cc1C	.	/	/	/
CC1(C)Cc2c(sc3nc(SCC(=O)NCc4ccco4)n(-c4ccccc4)c(=O)c23)CS1	.	.	.	.
Brc1ccc(CN2CCN(c3ccccn3)CC2)s1	.	.	85	.
Cc1ccc(S(=O)(=O)N2CCC(=O)N(CCOCc3ccc(Cl)cc3)CC2)cc1	.	.	.	.
